Data taken from PubChem BioAssay (Tox21).
“And” between values parts separate entries of the source, which are not always exact repeats. Equal values may be shown once. Inconclusive results are not listed. A number with no mark means an inactive call. The source made the active and inactive calls. Calls follow the shape of the dose curve; as a rule, active = well fitted curve in the direction sought with a large enough effect in the repeat runs; inconclusive = weak or mixed curves; inactive = no such curve, though single readings can be large; an effect the other way counts as inactive or inconclusive.

Assay: qHTS assay to identify small molecule antagonists of the retinoid acid receptor (RAR) signaling pathway - cell viability counter screen (AID 1159551); also: nearly all actives have a fitted effect of over 35% in size
Conditions: C3RL4 cells viability, ATP luminescence (CellTiter-Glo), 6 h; series mostly up to 92.4 µM; activity change, negative = cytotoxicity: at the top concentration
In short: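 Seed C3RL4 cells; next day add compound, then retinol to 1 uM final; incubate 6 h at 37 C; add CellTiter-Glo; read luminescence after 30 min at RT.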
% is scaled to controls: 0 for no effect and ±100 for the full control effect; potency is read from the fitted curve at half-maximal effect.

| Structure (SMILES) | Potency | activity change, negative = cytotoxicity |
| --- | --- | --- |
| C=CC(=O)[O][Sn]([CH2]CCC)([CH2]CCC)[CH2]CCC | 6.11 µM (active) |  |
| CC(=O)[O-].CC(=O)[O-].O.O.O.[Pb+2] |  | -1.89% |
| CNC(=O)Oc1cc(C)cc(C(C)C)c1 |  | 6.36% |
| CSSC |  | -4.11% |
| C[C@]12CC[C@H]3[C@@H](CCC4=CC(=O)CC[C@@H]43)[C@@H]1CC[C@@H]2OC(=O)CCc1ccco1 |  | -0.822% [at 42.5 µM] |
| CCn1cc[n+](C)c1 (tested in a mixture with another compound) |  | 2.46% |
| CCNc1nc(NC(C)C(C)C)nc(SC)n1 (stereo not given) |  | 0.673% |
| COC(=O)/C=C(\C)OP(=O)(OC)OC |  | 2.94% |
| COP(=S)(NC(C)C)Oc1ccc(C)cc1[N+](=O)[O-] (stereo not given) |  | -0.104% |
| CCOP(=O)(OCC)Oc1cc(C)nc(C(C)C)n1 |  | 3.45% |
| CN(C)C(=S)SSC(=S)N(C)C | 67.6 µM (active) |  |
| CCNS(=O)(=O)C(F)(F)C(F)(F)C(F)(F)C(F)(F)C(F)(F)C(F)(F)C(F)(F)C(F)(F)F |  | -1.8% |
| O=S(=O)(O)F |  | -0.351% |
| Clc1ccc(C2(Cn3cncn3)OCCO2)c(Cl)c1 |  | 1.23% |
| ClC1(Cl)C2(Cl)C3(Cl)C4(Cl)C(Cl)(Cl)C5(Cl)C3(Cl)C1(Cl)C5(Cl)C24Cl (stereo not given) |  | -0.195% |
| CCCCn1cc[n+](C)c1.[Cl][Fe-]([Cl])([Cl])[Cl] |  | 2.64% |

Assay: qHTS assay to identify small molecule antagonists of the retinoic acid receptor (RAR) signaling pathway (AID 1159552; also: nearly all actives have a fitted effect of over 50% in size)
Conditions: C3RL4 RARE luciferase reporter, retinol-stimulated, 6 h; series mostly up to 92.4 µM; activity, negative = inhibition: at the top concentration
In short: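 Cells of the C3RL4 line were seeded, incubated overnight, then dosed with compounds in DMSO followed immediately by retinol (1 uM final). Six hours later luciferase detection reagent went in; signal was measured after 30 min at RT.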

| Structure (SMILES) | activity, negative = inhibition | Potency |
| --- | --- | --- |
| CCN(CC)CCc1c[nH]c2ccccc12 | 12.5% |  |
| Nc1ccccc1-c1ccccc1 | 47.8% |  |
| O=C1C(Cl)=C(Cl)C(=O)C(Cl)=C1Cl |  | 54.3 µM (active) and 61.1 µM (active) |
| CN1C(=O)[C@@H](NC(=O)c2cc3ccccc3[nH]2)N=C(c2ccccc2)c2ccccc21 | -7.04% [at 42.5 µM] |  |
| O=c1[nH]c2cc(Cl)ccc2n1C1CCNCC1 | -6.45% [at 42.5 µM] |  |
| N#CSCc1ccccc1 |  | 48800 nM (active) |
| COc1ccc2[nH]cc(CCN(C(C)C)C(C)C)c2c1 | 6.06% |  |
| O=[N+]([O-])c1ccc(CCl)cc1 | -0.465% |  |
| CCCCN(CCCC)C(=S)S | 2.97% |  |
| CC(=O)[O][Pb]([c]1ccccc1)([c]1ccccc1)[c]1ccccc1 |  | 486 nM (active) |
| C=CC(=O)[O][Sn]([CH2]CCC)([CH2]CCC)[CH2]CCC |  | 864 nM (active) |
| CSSC | 19% |  |
| C[C@]12CC[C@H]3[C@@H](CCC4=CC(=O)CC[C@@H]43)[C@@H]1CC[C@@H]2OC(=O)CCc1ccco1 | -14.8% [at 42.5 µM] |  |
| CCNc1nc(NC(C)C(C)C)nc(SC)n1 (stereo not given) | -8.18% |  |
| COC(=O)/C=C(\C)OP(=O)(OC)OC | 7.4% |  |
| CN(C)C(=S)SSC(=S)N(C)C |  | 214 nM (active) and 306 nM (active) |
| CCNS(=O)(=O)C(F)(F)C(F)(F)C(F)(F)C(F)(F)C(F)(F)C(F)(F)C(F)(F)C(F)(F)F | 59.2% |  |
| O=S(=O)(O)F | 14.6% |  |
| ClC1(Cl)C2(Cl)C3(Cl)C4(Cl)C(Cl)(Cl)C5(Cl)C3(Cl)C1(Cl)C5(Cl)C24Cl (stereo not given) | 8.33% |  |
